In ChEMBL document CHEMBL3988442, “University of Dundee, Small-Polar-MMV Screening Library” (2021) one finds Percent Effect data, which are given here for nine molecules.

For part of these data: Measured potencies and affinities stand elsewhere.

Holding throughout (parameters): scale not given: direction of the effect not stated beside the values
The target in test [1] is Protein translocase subunit SecA (Escherichia coli (strain K12)) (UniProt P10408). Briefly: Assay to Identify E. coli SecA ATPase Inhibitors. In kind it is functional. The following applies: 30 µM.
Chain of Protein translocase subunit SecA (Escherichia coli (strain K12)) (P10408 whole entry): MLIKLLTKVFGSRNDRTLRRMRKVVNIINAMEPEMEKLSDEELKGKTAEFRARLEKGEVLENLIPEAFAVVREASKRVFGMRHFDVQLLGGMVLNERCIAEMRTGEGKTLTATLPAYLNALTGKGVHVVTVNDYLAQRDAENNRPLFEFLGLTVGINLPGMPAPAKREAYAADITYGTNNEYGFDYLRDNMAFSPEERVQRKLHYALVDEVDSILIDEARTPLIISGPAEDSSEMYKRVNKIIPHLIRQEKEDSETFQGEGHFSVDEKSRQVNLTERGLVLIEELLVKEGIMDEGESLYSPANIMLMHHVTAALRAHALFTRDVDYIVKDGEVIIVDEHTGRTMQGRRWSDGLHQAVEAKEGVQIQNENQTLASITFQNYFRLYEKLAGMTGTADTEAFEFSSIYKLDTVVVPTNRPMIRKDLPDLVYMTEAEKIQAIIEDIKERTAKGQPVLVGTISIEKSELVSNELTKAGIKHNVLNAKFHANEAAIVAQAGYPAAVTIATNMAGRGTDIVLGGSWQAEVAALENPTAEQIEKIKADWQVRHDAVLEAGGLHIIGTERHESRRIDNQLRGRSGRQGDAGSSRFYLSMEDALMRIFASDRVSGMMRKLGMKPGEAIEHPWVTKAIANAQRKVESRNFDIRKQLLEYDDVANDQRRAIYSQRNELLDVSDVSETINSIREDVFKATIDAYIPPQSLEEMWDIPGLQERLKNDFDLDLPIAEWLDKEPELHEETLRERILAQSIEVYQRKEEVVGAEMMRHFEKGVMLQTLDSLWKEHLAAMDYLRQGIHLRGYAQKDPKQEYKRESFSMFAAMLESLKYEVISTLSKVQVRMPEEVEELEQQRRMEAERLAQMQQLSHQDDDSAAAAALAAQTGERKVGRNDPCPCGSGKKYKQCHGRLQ
Test [2] concerns the target T1, Ubiquitin-activating enzyme e1, putative (Leishmania donovani (strain BPK282A1)) (UniProt E9BSI1).
T1 sequence (whole entry): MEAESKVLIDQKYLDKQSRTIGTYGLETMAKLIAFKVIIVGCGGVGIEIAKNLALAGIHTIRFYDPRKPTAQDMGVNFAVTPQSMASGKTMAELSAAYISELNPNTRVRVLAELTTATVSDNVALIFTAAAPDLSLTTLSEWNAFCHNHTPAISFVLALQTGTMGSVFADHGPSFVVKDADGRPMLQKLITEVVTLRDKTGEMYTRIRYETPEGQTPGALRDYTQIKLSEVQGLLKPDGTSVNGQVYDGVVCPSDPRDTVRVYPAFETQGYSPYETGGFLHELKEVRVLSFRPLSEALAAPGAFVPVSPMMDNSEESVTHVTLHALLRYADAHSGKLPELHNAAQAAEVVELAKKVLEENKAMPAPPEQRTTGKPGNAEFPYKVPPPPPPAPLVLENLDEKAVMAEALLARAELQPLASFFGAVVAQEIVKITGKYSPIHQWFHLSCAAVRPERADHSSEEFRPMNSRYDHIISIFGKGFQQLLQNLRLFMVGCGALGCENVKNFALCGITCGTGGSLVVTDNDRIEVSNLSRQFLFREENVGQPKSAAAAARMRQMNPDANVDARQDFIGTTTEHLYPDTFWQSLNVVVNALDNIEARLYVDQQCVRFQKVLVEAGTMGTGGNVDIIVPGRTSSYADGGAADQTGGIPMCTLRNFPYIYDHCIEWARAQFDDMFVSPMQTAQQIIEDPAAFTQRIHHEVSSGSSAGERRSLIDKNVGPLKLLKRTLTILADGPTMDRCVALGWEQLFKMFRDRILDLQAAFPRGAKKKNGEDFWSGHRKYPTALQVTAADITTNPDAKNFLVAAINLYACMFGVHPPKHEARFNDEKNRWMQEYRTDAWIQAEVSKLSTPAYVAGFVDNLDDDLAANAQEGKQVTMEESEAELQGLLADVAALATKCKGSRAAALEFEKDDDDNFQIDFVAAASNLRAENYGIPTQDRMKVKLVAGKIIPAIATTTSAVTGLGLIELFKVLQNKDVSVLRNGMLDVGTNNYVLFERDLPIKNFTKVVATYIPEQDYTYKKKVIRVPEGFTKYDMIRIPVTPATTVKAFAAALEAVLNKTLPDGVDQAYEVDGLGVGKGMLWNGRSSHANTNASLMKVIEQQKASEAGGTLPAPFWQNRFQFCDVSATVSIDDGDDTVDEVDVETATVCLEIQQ
The test is described as follows: Leishmania donovani Ubiquitin Activating Enzyme (LdE1). The test is classed as functional. The following applies: 30 µM.

The target of test [3] is AMP-activated protein kinase, AMPK (Homo sapiens) (UniProt P54646+O43741+P54619+Q9UGJ0+Q9Y478+Q13131+Q9UGI9). Briefly: AMP-dependent Kinase enzyme assay. An in vitro enzyme assay that detects ADP turnover that is directly proportional to AMPK activity. This uses naive AMPK that is activated during the assay with MK-8722. In kind it is functional. To be noted: 30 µM.
Test [4] concerns the target Sialic acid-binding Ig-like lectin 9 (Homo sapiens) (UniProt Q9Y336). The test is described as follows: Hs-Siglec9 ALPHAscreen SOP 20170721. To be noted: 10 µM. In general terms: In Alpha technology, singlet oxygen from a donor bead excites a nearby acceptor bead.
For the next test, the system named is Trypanosoma cruzi. Briefly: Trypanosoma cruzi phosphomannomutase and mannose-1-phosphate guanylyltransferase assay. The test is classed as functional. The following applies: 10 µM.
The target of test [5] is T2, Arginase-2, mitochondrial (Homo sapiens) (UniProt P78540).
T2 sequence (whole entry): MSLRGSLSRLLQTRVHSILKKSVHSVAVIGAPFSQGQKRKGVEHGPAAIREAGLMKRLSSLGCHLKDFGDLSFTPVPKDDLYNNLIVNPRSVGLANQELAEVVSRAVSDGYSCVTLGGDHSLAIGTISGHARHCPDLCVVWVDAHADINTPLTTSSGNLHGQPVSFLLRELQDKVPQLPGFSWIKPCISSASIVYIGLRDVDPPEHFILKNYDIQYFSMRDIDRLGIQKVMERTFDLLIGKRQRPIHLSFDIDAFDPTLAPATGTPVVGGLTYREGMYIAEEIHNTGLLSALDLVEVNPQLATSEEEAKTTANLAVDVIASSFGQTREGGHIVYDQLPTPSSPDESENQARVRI
Briefly: in vitro enzyme assay to detect the production of urea directly proportional to the activity of Arginase II. Further: in the data most compounds retested in dose-response had high values. The test is classed as functional. The following applies: 33.3 µM.

The target of test [6] is T3, Proteasome subunit beta (Trypanosoma cruzi) (UniProt O96673).
T3 sequence (whole entry): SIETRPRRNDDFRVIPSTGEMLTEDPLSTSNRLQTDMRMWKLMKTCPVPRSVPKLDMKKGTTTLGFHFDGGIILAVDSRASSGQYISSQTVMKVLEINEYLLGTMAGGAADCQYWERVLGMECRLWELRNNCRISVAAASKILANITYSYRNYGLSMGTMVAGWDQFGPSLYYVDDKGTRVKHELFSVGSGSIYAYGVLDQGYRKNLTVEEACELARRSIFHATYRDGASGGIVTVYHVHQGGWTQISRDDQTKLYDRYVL
The test is described as follows: Trypanosoma cruzi proteasome chymotrypsin-like activity (TcProtChymo) assay. Further: in the data most compounds retested in dose-response had high values. In kind it is functional. To be noted: 9.37 µM.

The species entered for a further test is Homo sapiens. Briefly: To identify inhibition of the IFN signalling (Jak-Stat) pathway via expression of an eGFP reporter gene under the control of an IFN-stimulated response element (ISRE) containing MxA promoter. The following applies: 30 µM. In kind it is functional. A general note: In a reporter assay the amount or activity of a reporter protein is the signal.

In test [7] the target is T4, Tyrosyl-tRNA synthetase, putative (Trypanosoma cruzi (strain CL Brener)) (UniProt Q4DSP6).
T4 sequence (whole entry): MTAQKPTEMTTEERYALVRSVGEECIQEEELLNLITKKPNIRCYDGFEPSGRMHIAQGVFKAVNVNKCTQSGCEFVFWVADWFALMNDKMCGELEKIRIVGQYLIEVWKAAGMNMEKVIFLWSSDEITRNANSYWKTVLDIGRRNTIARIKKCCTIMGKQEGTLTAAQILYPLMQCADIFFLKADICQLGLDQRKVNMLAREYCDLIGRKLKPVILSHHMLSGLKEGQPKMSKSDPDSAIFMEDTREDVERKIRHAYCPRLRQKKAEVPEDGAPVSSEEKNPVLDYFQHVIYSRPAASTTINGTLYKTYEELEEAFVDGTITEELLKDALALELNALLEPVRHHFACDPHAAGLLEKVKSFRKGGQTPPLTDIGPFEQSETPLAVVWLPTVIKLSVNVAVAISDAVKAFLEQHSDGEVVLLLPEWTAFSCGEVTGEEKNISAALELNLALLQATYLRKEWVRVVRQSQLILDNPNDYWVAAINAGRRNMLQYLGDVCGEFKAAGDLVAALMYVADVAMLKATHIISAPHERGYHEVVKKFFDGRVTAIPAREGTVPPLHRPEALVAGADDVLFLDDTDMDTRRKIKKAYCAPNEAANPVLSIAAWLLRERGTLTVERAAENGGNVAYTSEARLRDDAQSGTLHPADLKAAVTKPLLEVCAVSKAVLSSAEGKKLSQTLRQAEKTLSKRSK
The test is described as follows: Trypanosoma cruzi tyrosyl tRNA synthetase (TcYRS) _High Tyrosine SOP. Further: in the data most compounds retested in dose-response had high values. In kind it is functional. To be noted: 30 µM.

The target in test [8] is T4, Tyrosyl-tRNA synthetase, putative (Trypanosoma cruzi (strain CL Brener)). The test is described as follows: Trypanosoma cruzi tyrosyl tRNA synthetase (TcYRS) SOP. The following applies: 30 µM. The test is classed as functional.
Test [9] concerns the target Chromo domain-containing protein 1 (Saccharomyces cerevisiae (strain ATCC 204508 / S288c) (Baker's yeast)) (UniProt P32657). The test is described as follows: ScCHD-1 Enzyme Inhibition Assay. Further: in the data most compounds retested in dose-response had high values. The test is classed as functional. To be noted: 30 µM.

Chain of Chromo domain-containing protein 1 (Saccharomyces cerevisiae (strain ATCC 204508 / S288c) (Baker's yeast)) (P32657 whole entry, the tested form may be a part): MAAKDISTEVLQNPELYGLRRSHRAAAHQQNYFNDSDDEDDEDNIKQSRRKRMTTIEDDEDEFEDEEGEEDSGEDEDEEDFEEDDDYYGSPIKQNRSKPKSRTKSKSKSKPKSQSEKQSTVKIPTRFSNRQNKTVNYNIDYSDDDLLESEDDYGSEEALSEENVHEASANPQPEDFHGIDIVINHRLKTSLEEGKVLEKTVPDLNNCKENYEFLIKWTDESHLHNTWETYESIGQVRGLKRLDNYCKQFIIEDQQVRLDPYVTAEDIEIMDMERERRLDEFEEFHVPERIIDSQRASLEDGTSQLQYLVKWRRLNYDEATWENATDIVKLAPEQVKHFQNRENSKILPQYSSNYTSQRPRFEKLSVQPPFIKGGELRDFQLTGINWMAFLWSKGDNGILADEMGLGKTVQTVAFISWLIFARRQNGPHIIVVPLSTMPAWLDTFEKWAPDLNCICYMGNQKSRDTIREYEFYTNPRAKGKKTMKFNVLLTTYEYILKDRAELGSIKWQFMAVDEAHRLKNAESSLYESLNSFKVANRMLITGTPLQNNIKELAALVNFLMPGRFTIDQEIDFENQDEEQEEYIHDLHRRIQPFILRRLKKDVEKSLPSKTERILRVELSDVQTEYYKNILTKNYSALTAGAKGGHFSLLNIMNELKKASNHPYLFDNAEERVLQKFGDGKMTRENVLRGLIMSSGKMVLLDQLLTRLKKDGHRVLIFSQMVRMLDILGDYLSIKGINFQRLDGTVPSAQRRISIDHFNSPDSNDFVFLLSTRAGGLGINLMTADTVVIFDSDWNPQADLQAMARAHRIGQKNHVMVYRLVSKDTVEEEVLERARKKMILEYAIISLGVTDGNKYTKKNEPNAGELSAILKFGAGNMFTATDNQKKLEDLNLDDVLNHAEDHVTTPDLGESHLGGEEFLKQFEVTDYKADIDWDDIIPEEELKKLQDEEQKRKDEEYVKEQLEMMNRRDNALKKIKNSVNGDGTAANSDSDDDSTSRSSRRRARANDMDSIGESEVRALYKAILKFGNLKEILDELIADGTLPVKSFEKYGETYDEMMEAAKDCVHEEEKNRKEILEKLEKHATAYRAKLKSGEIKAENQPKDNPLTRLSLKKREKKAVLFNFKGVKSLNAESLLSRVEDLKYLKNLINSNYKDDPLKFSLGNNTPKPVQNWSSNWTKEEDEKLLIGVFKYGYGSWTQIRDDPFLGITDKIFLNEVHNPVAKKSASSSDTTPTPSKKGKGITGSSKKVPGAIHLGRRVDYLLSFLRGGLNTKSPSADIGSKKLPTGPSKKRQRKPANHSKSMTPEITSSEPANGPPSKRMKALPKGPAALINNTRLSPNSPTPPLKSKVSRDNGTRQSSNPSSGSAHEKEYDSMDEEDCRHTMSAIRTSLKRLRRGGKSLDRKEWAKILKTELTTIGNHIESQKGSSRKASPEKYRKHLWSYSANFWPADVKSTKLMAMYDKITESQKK
Chain of Sialic acid-binding Ig-like lectin 9 (Homo sapiens) (Q9Y336 whole entry): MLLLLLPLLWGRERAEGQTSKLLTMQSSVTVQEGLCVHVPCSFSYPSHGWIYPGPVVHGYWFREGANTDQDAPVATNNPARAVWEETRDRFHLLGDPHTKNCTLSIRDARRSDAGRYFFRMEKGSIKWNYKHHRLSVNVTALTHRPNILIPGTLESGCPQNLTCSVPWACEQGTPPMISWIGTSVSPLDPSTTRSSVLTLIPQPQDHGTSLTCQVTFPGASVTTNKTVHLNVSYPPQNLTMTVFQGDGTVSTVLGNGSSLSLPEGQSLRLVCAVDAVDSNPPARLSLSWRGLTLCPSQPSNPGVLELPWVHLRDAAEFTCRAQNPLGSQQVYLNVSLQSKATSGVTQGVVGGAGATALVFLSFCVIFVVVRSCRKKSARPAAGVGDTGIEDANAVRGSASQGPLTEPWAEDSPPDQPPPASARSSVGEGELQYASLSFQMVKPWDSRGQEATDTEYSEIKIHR

Regarding `O=C(c1ccc[nH]1)N1CCCC(c2cc(C(F)(F)F)[nH]n2)C1` (centres undefined), the Percent Effect in [1] was -5.38%; in [2], -10.5%; in [3], 1.16%; in test [4] it was 17.4%; in the test with Trypanosoma cruzi, -4.39%; in [5], -1.08%. In addition, the Percent Effect in test [6] is -0.0846%; in the test filed under Homo sapiens it was 35.6%; in test [7], 3.45%; in test [8], 6.17%; in [9], -3.1%.
In the case of `CC(C)C(=O)N1CCC(c2nc(O)cc(-c3ccncc3)n2)CC1`, the Percent Effect is -5% in test [1]; 25.7% in test [2]; 5.51% in test [3]; -2.98% in test [4]; 3.16% with Trypanosoma cruzi; -2.09% in test [5]. For the same molecule, the Percent Effect in test [6] was 10.9%; in the test listed under Homo sapiens, 14.4%; in [7], 5.38%; in test [8] it was 11.7%; in [9], -14.2%.
With `Cc1cc(C)n(CC2CN(Cc3cscn3)CCO2)n1` (centres undefined), the Percent Effect in test [1] is -2.86%; in test [2] it was 23.7%; in test [3], -2.52%; in test [4], -2.39%; in the test on Trypanosoma cruzi, 2.63%; in test [5], -0.383%. Also, the Percent Effect is 27.2% in [6]; -6.47% in the test listed under Homo sapiens; 7.35% in test [7]; 21.9% in test [8]; -11.6% in [9].
Take `CCN(Cc1ccccc1)C(=O)CN1CCCC(Cn2cncn2)C1` (centres undefined): the Percent Effect is -8.07% in [1]; 21.1% in [2]; -3.72% in test [3]; 18.3% in test [4]; 3.64% in the test with Trypanosoma cruzi; 2.16% in test [5]. The Percent Effect in [6] is 8.38%; in the test listed under Homo sapiens, -4.88%; in test [7] it was -4.43%; in [8], 23.5%; in test [9], -6.71%.
As to `COc1cccc(CN(C)Cc2cccc(C#N)c2)c1OC`, the Percent Effect in [1] was -2.4%; in test [2], 10.8%; in test [3] it was -3.58%; in test [4], 5.68%; with Trypanosoma cruzi, 5.08%; in [5], 23.3%. The Percent Effect in test [6] was 8.88%; in the test listed under Homo sapiens, 7.86%; in test [7] it was 1.98%; in [8], -1.22%; in test [9], -6.76%.
Take `CCOC(=O)N1CCN(c2nc(NCCCO)c3ccccc3n2)CC1`: the Percent Effect in [1] was -3.88%; in test [2] it was -1.33%; in test [3], 5.25%; in [4], 7.39%; with Trypanosoma cruzi, 5.5%; in [5], -0.88%. The Percent Effect in test [6] is 0.739%; in the test listed under Homo sapiens it was 15.2%; in test [7], 2.12%; in test [8], 5.13%; in [9] it was -3.87%.
For the molecule `CC(C)c1nc2n(n1)CC(NCc1ncc(-c3ccccc3)o1)CC2` (centres undefined), the Percent Effect in test [1] is -0.807%; in [2], 2.6%; in test [3] it was -3.44%; in [4], 5.78%; in the test with Trypanosoma cruzi, 4.8%; in [5], 4.84%. Further, the Percent Effect in test [6] was 4.12%; in the test filed under Homo sapiens it was 8.03%; in test [7], 2.86%; in test [8], 2.35%; in test [9], -14.2%.
`CC(C)CNC(=O)NC(=O)CNc1ccccc1SCC(C)C#N` (centres undefined): the Percent Effect in [1] is -5.8%; in [2], 11%; in [3] it was 6%; in test [4], 16.8%; with Trypanosoma cruzi it was 1.37%; in [5], 6.82%. The Percent Effect is 9.41% in [6]; 11.3% in the test filed under Homo sapiens; 0% in [7]; 12.5% in [8]; -5.23% in test [9].
In the case of `CC[C@H](C)[C@H](NC(=O)Cc1csc(-c2cccc(Cl)c2)n1)C(=O)O`, the Percent Effect in test [1] was -3.85%; in test [2], 9.33%; in test [3] it was 11.6%; in test [4], 11.9%; with Trypanosoma cruzi it was 0.982%; in test [5], -4.75%. In addition, the Percent Effect was 12.6% in test [6]; -8.02% in the test listed under Homo sapiens; 4.23% in test [7]; 7.69% in [8]; -5.96% in test [9].
